Data on 30 molecules can be found in PubChem BioAssay (NCATS).

Molecules are shown by their SMILES. Records with an inconclusive call do not appear. Where a call stands in place of a potency, no number is given. The source made the active and inactive calls. Calls follow the shape of the dose curve; as a rule, active = well fitted inhibition curve with a large enough effect; inconclusive = small, poorly fitted or top-dose-only effect; inactive = flat fitted curve, though single readings scatter.

Sequence of Calcium and integrin-binding protein 1 (Homo sapiens) (Q99828 whole entry, looked up): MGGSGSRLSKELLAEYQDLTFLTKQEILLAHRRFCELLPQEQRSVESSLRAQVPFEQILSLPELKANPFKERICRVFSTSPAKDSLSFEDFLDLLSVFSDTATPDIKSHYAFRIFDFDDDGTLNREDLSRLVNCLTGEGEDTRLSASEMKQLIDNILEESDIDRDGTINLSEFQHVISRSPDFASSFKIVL

The target in the experiment is Calcium and integrin-binding protein 1 (Homo sapiens) (UniProt Q99828). Put plainly: Primary qHTS for Identification of Calcium Integrin Binding Protein 1 (CIB1) Competitor (AID 1508620). Also: top concentration of the series differs between compounds. The settings on record: CIB1-GST / FITC-alphaIIb peptide fluorescence polarization; series mostly up to 114 µM. In a few lines:
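Fluorescence polarization competition: GST-tagged CIB1 (1 uM final) preincubated with compound 15 min at room temperature, then FITC-labelled alphaIIb peptide (100 nM final) added. After 15 min at room temperature, polarization read at Ex 480/Em 540.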
For orientation: qHTS replaces the single test concentration by a dilution series.
Consider `Cc1cc(C(=O)Nc2cccc(C(=O)Nc3cccc(C(F)(F)F)c3)c2)on1`, for which the Potency entry is “inactive”.
With `CC1(CCOC2OC(CO)C(O)C(O)C2O)CCC23OC2(C1)C(O)CC1C(C)(C(=O)O)CCCC13C` (stereo not given) the entry was “inactive”; with `CC(=O)O[C@@H]1C[C@H](O)[C@@]23CO[C@H](O)[C@]1(C)C2C[C@@H](O)[C@]1(C)C3C(=O)[C@H](OC(C)=O)[C@@]2(C)[C@H](c3ccoc3)C[C@H]3O[C@]321` (stereo not given in full), “inactive”.
Regarding `Cc1cc(NC(=O)Nc2ccc(F)c(F)c2)n(-c2ccccc2)n1`, the Potency result is “inactive”.
With `Cc1ccccc1NC(=O)Nc1ccc(CC(=O)N(C)[C@@H](CC(C)C)C(=O)NCC[C@H](NC(=O)[C@@H]2CCCN2S(=O)(=O)c2cc(Cl)cc(Cl)c2)C(=O)O)cc1` the entry was “inactive”.
The same measure for `CC(C)CC(=O)OC1OC=C(CO[C@@H]2O[C@H](CO)[C@@H](O)[C@H](O)[C@H]2O)C2CC(O)C(O)(CO)C12` (stereo not given in full): “inactive”; for `CCCC(=O)O[C@@H]1[C@@H]2[C@@H](OC(C)=O)[C@]3(C)C(=O)[C@H]4[C@@H](OC(C)=O)C(C)(C)C[C@H]4[C@]3(C)C(=O)[C@@]2(OC(C)=O)C[C@@H]1C`: “inactive”; for `CN[C@H](CC(C)C)C(=O)N[C@H]1C(=O)N[C@@H](CC(N)=O)C(=O)N[C@H]2C(=O)N[C@H]3C(=O)N[C@H](C(=O)N[C@H](C(=O)O)c4cc(O)cc(O)c4-c4cc3ccc4O)[C@H](O[C@H]3C[C@](C)(N)[C@@H](O)[C@H](C)O3)c3ccc(c(Cl)c3)Oc3cc2cc(c3O[C@@H]2O[C@H](CO)[C@@H](O)[C@H](O)[C@H]2O[C@H]2C[C@](C)(NCc3ccc(-c4ccc(Cl)cc4)cc3)[C@@H](O)[C@H](C)O2)Oc2ccc(cc2Cl)[C@H]1O`: “inactive”.
Turning to `CC(=O)O[C@H]1C(=O)[C@@]2(C)[C@H]([C@H](OC(=O)c3ccccc3)[C@]3(O)C[C@H](OC(=O)[C@H](O)[C@@H](NC(=O)c4ccccc4)c4ccccc4)C(C)=C1C3(C)C)[C@]1(OC(C)=O)CO[C@@H]1C[C@@H]2O`, the Potency result was “inactive”.
The same measure for `CN(C)c1nc(NC2CCC(NC(=O)c3ccc(F)c(F)c3)CC2)nc2ccccc12` (stereo not given): “inactive”; for `C[C@@H]1COCCN1c1cc(C2(S(C)(=O)=O)CC2)nc(-c2cccc3[nH]ccc23)n1`: “inactive”.
With `CC(C)(C)Nc1nc2cc(Cl)c(Cl)cc2nc1S(C)(=O)=O` the entry was “inactive”.
With `CC1=CC(=O)C2C(C)(C)CCC[C@]2(C)[C@H]1CO` (stereo not given in full) the entry was “inactive”; with `C[C@@H]1CCC2C(C)(C)[C@H](O)CC[C@]2(C)[C@@]12Cc1c(O)cc3c(c1O2)CNC3=O` (stereo not given in full), “inactive”; with `CC(C)(C)OC(=O)N1CCC(OCc2nc(-c3ccncc3)no2)CC1`, “inactive”.
Consider `CC(=O)c1cc2c(cc1O)OC(C)(C)C=C2`, for which the Potency result was “inactive”.
With `CC1(C)CC[C@]2(C(=O)O[C@@H]3O[C@H](CO)[C@@H](O)[C@H](O)[C@H]3O)CC[C@]3(C)C(=CCC4[C@@]5(C)C[C@@H](O)[C@H](O)[C@@](C)(CO)C5CC[C@]43C)C2[C@@H]1O` (stereo not given in full) the entry was “inactive”; with `C=C(C)C1CCC(C)C12CC(O)C1(C)OC1C2OC(=O)C(N)CCC(=O)O` (stereo not given), “inactive”.
The same measure for `O=C(/C=C\n1cnc(-c2cc(C(F)(F)F)cc(C(F)(F)F)c2)n1)N1CC(F)(F)C1`: “inactive”; for `C=C1[C@H](OC(C)=O)[C@H]2[C@@H](OC(C)=O)[C@](C)(OC(C)=O)C[C@]2(OC(C)=O)C(=O)[C@H](C)/C=C/C(C)(C)C(=O)[C@H](OC(=O)C(C)C)[C@H]1OC(C)=O`: “inactive”; for `C=CC(C)(C)c1[nH]c2cc3c(cc2c1CC1NC(=O)C2CCCN2C1=O)C=CC(C)(C)O3` (stereo not given): “inactive”.
With `CC1CC[C@]2(C(=O)O)CC[C@]3(C(=O)O)C(=CCC4[C@@]5(C)CC[C@H](OC6OC(C)C(O)C(OC7OC(CO)C(O)C(O)C7O)C6O)C(C)(C)C5CC[C@]43C)C2C1C` (stereo not given in full), the Potency entry was “inactive”.
The same measure for `CCC(=O)O[C@H]1C(C)(C)[C@H]([C@@H](O)C(=O)OC)[C@]2(C)C(=O)[C@@]1(O)[C@H]1O[C@]13C1CC(=O)O[C@@H](c4ccoc4)[C@]1(C)CCC32` (stereo not given in full): “inactive”.
The same measure for `CC(=O)O[C@H]1CC[C@H](C)[C@@]2(C)[C@H](OC(C)=O)c3c(C)coc3C(=O)[C@H]12`: “inactive”; for `C=CC1C(OC2OC(CO)C(O)C(O)C2O)OC=C2C(=O)N3C(C(=O)O)Cc4c([nH]c5ccccc45)C3CC21` (stereo not given): “inactive”.
On to `CC1=CC(=O)CC(C)(C)C1CCC(C)O[C@@H]1O[C@H](CO[C@@H]2OC[C@@H](O)[C@H](O)[C@H]2O)[C@@H](O)[C@H](O)[C@H]1O` (stereo not given in full), for which the Potency result is “inactive”.
The same measure for `CCOC(=O)Nc1cc(-c2ccc(C)c(NS(C)(=O)=O)c2)nn2c(C)nnc12`: “inactive”.
The same measure for `COc1cc(Br)c(Nc2nc(-c3c(C)nc4ncccn34)cs2)c(Br)c1`: “inactive”.
With `COC(=O)C1=C2Nc3ccccc3C23CCN2CCCC(C(C)O)(C1)C23` (stereo not given) the entry was “inactive”; with `C=C1CCC2C(C)(C(=O)O)CCCC2(C)C1CCC(C)CC(=O)O` (stereo not given), “inactive”.
